Experimental data taken from PubChem BioAssay AID720504 (National Center for Advancing Translational Sciences (NCATS), 2013).
In all, about 360,000 compounds went through this assay and about 10,000 (2.8%) were called active. About 4% were inconclusive and are not listed. Shown is part of a subset that was picked to be rich in actives. Unmarked numbers belong to inactive results. Calls follow the shape of the dose curve; as a rule, active = well fitted inhibition curve with a large enough effect; inconclusive = small, poorly fitted or top-dose-only effect; inactive = flat fitted curve, though single readings scatter.

Each compound was assayed against Serine/threonine-protein kinase PLK1 (Homo sapiens) (UniProt P53350) (assay: qHTS for Inhibitors of PLK1-PDB (polo-like kinase 1 - polo-box domain): Primary Screen). Conditions: Plk1 PBD binding of FITC phosphopeptide, fluorescence polarization.
Description: The polo-like kinase 1 (Plk1) is a member of a conserved subfamily of serine / threonine protein kinases that plays a pivotal roles in cell proliferation. It has a C-terminal non-catalytic region called the polo-box domain (PBD) that plays a crucial role in the subcellular localization of the Plk1. […] Furthermore, depletion of the overexpressed Plk1 by RNAi efficiently induces apoptotic cell death in cancer and reduces tumor growth in mouse xenograft models. Thus, targeting Plk1 is an appealing strategy for anti-cancer therapy. Therefore, this project aimed to screen the Molecular Libraries Small Molecule Repository (MLSMR) using a novel approach to find inhibitors that target the Plk1 PBD instead of the conventional N-terminal catalytic domain. This project employed a fluorescence polarization (FP) assay using a FITC-conjugated phospho-9-mer (p-9-mer) peptide and purified human Plk1 PBD protein. The identified small molecule inhibitors of Plk1 PBD can then further be developed into useful tools for biomedical and clinical research that complements or replaces current relevant disease therapy. NIH Chemical Genomics Center [NCGC] NIH Molecular Libraries Probe Centers Network [MLPCN] MLPCN Grant: MH100728 Assay Submitter (PI): Kyung Lee, NCI
Four microliter of 25 nM FITC-p-9-mer + 60 nM Plk1 PBD in buffer solution (final concentrations 25 nM and 60 nM respectively) or 4 uL of 25 nM FITC-p-9-mer (final concentration 25 nM) in buffer will be dispensed into a 1,536 Greiner medium-binding black solid plate. Small molecules at final concentrations of 18 nM to 57 uM and positive control phospho-9-mer (sequence: Ac-PPLHSpTAI-NH2) at final concentrations 26 nM to 57 uM and phospho-13-mer (sequence: Ac-[…]pTAI-NH2) at final concentrations of 1 nM to 2.3 uM will be pin-transferred (23 nL) to the plate via a Kalypsys pin-tool robotics equipped with a 1,536-pin array. The reaction plate will be centrifuged for 1 min at 1000 rpm and incubated at room temperature for 10 min. The FITC fluorescence signals will be read using the PerkinElmer ViewLux plate reader at 480 / 20 nm excitation and 540 / 20 nm S and P polarization emission wavelengths. Reagent bottles will be kept submerged into 4 °C recirculating chiller bath and all liquid lines will be covered with aluminum foil to minimize degradation. Library plates will be screened starting from the lowest to the highest concentrations to minimize compound carryover. Vehicle only plates, with DMSO being pin-transferred instead of compound solutions, will be included regularly throughout the screen to record any systematic shifts in assay signal.
% is scaled to controls: 0 for no effect and ±100 for the full control effect; potency is read from the fitted curve at half-maximal effect.
Also: nearly all actives have a fitted effect of over 65% in size.
For max response, negative = inhibition in this document: series mostly up to about 57 µM.

Serine/threonine-protein kinase PLK1 (Homo sapiens), sequence (P53350 whole entry, looked up, the tested form may be a part): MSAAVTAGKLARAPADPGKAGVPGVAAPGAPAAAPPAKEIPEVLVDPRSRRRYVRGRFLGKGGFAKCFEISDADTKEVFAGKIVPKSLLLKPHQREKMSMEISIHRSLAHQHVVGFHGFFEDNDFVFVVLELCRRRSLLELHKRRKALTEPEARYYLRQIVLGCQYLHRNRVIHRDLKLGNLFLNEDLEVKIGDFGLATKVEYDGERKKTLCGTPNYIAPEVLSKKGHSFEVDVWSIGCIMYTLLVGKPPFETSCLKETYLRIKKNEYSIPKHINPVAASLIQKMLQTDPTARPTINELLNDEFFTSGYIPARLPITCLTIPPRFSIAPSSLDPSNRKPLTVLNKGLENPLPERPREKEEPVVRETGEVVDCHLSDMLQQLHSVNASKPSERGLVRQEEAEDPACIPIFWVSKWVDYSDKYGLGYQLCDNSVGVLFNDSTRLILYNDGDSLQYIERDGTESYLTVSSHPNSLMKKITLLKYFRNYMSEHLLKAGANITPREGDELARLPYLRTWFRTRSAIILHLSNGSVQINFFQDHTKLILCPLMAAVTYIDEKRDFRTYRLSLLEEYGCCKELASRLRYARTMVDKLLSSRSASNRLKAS

Row | SMILES | max response, negative = inhibition [%] | Potency
1 | CN1OC[C@@H]2CN(C(=O)c3cccc4ccccc34)[C@H](c3ccc(N4CCCCC4)cc3)C[C@@H]21 | -3.91 | –
2 | Cc1ccccc1CN1C(=O)CSCC1(C)C(=O)Nc1c(C)cccc1C (centres undefined) | -3.6 | –
3 | COc1ccccc1CC1(C)C(=O)Nc2ccc(OC(F)(F)F)cc21 (centres undefined) | -13.6 | –
4 | O=C(NN=Cc1ccccc1O)NN=Cc1ccccc1O | -11.7 | –
5 | COc1cc(C=C(OC(C)=O)c2ccc3c(c2)OCO3)cc(OC)c1OC | -7.84 | –
6 | Cc1cnc(C(=O)N2CCCC(C(=O)c3ccc(C(F)(F)F)cc3)C2)cn1 (centres undefined) | 6.24 | –
7 | Cc1ccc(-n2c(C)cc(C(=O)CN3C(=O)C(=O)N(C4CCCC4)C3=O)c2C)cc1 | – | 26.7 µM (active)
8 | Cc1ccc(Cl)c(OCC(=O)N2CCc3ccccc3C2)c1 | -3.49 | –
9 | Cc1noc(C)c1C(=O)N1CCC1(C)C(=O)NS(=O)(=O)c1ccc(C#N)cc1 (centres undefined) | -3.77 | –
10 | CC1(C(=O)NS(=O)(=O)Cc2cccc(Cl)c2)CCN1C(=O)Cc1ccccc1 (centres undefined) | 0.171 | –
11 | N#CC1=C(N)Oc2[nH]c(=S)[nH]c(=O)c2C12C(=O)Nc1ccccc12 (centres undefined) | – | 2.67 µM (active)
12 | Cc1ccc2[nH]cc(CCCN3C(=O)c4ccccc4C3=O)c2c1 | – | 29.9 µM (active)
13 | Cc1ccccc1C(=O)Nc1ccccc1Sc1ccccc1 | 2.65 | –
14 | Cc1ccc(S(=O)(=O)N(CCc2ccccc2)c2ccc3c(c2)C2CC3CCN2C(=O)OCc2ccccc2)cc1 (centres undefined) | -9.82 | –
15 | CN(C)c1nc(=Nc2cccc(Cl)c2)ss1 | – | 6.7 µM (active)
16 | CC1(C(=O)NCc2ccc3c(c2)OCO3)CCN1C(=O)Cc1cccs1 (centres undefined) | 10.1 | –
17 | O=C(c1ccc(C(F)(F)F)cc1)N1CCC(=O)N([C@H](COCc2ccccc2)Cc2ccccc2)CC1 | -8.35 | –
18 | Cc1ccc(Sc2ccc(NC(=O)c3ccc(F)cc3)cc2C#N)cc1 | -2.21 | –
19 | N#Cc1c(-c2ccccc2)cc(-c2ccccc2)nc1SCC(=O)O | – | 21.2 µM (active)
20 | COc1cccc(C(NC(C)=O)c2nc(-c3ccccc3OC)cs2)c1 (centres undefined) | -10 | –
21 | CCc1nc2ccc(C(=O)NCCNC(C)=O)cn2c1N(CC)Cc1cccc(Br)c1 | -0.869 | –
22 | CC(C)(C)N1C(=O)c2c(C(=O)OCc3ccccc3)[nH]c(-c3ccccc3)c2C1=O | -11.2 | –
23 | O=C1/C(=C/c2ccc(F)cc2)SC(=S)N1CCCC(=O)N1CCCCC1CCO (centres undefined) | -15.9 | –
24 | CC1CCN(C(=O)c2ccc3c(c2)NC(=O)CN3)CC1 | 62.7 | –
